High-throughput results deposited in PubChem BioAssay by National Center for Advancing Translational Sciences (NCATS).
This is a sample that favours compounds with a hit; in the whole collection about 21% have one here.
Cycloheximide cs – Cycloheximide Counterscreen for Small Molecule Inhibitors of Shiga Toxin; cell reporter, cycloheximide protein synthesis inhibition counterscreen; max response, %; actives 12% (n = 300,000); AID 2314, 2010; in the data active means max response mostly above about 13%, no sharp cut-off; inactive means mostly below about 14%; further: read at 38.3 µM for the half of the compounds with a filed dose; 0% is about no effect
Pf growth 48h – Primary qHTS for delayed death inhibitors of the malarial parasite plastid, 48 hour incubation | P. falciparum luciferase growth in erythrocytes, 48 h | Potency, µM (highest dose often 28.7 µM), without a hit: at the highest dose activity change, negative = inhibition, most hits filed as inhibitors | actives 5.9% (n = 310,000) | AID 504832, 2011; further: potency means the concentration at half of the fitted maximal effect; on the % scale 0 is the no-effect control and ±100 the full control effect
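Read-out is firefly luciferase luminescence from an integrated reporter in P. falciparum, so falling signal marks reduced parasite growth. Infected erythrocytes were at 2% hematocrit and 0.1% parasitemia (final) in Albumax-supplemented RPMI 1640.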
AMA1-RON2 inh – qHTS for Inhibitors of AMA1-RON; Towards Development of Antimalarial Drug Lead: Primary Screen; Plasmodium falciparum AMA1 (3D7) - RON2 peptide interaction; AlphaScreen AMA1-biotinylated RON2 peptide binding; Potency, µM (top dose mostly 58.2 µM), inactives show at the top dose activity change, negative = inhibition, usual class: inhibitors; actives 0.2% (n = 360,000);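 further: potency means the concentration at half of the fitted maximal effect; 0% = vehicle wells and -100% = peptide control; nearly all actives have a fitted effect of over 45% in size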
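AMA1 (3D7) with his tag at 25 nM final met compounds first, then biotinylated RON2 peptide at 25 nM; detection used donor plus acceptor beads, 10 µg/mL apiece, read by AlphaScreen after 30 min at room temperature.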
Pf growth 96h – Primary qHTS for delayed death inhibitors of the malarial parasite plastid, 96 hour incubation | P. falciparum luciferase reporter growth, 96 h | Potency, µM (top dose mostly 28.7 µM), inactives show at the highest dose activity change, negative = inhibition, usual class: inhibitors | actives 6.9% (n = 320,000) | AID 504834, 2011; further: potency means the concentration at half of the fitted maximal effect; on the % scale 0 is the no-effect control and ±100 the full control effect
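Cell-based qHTS: luciferase-tagged P. falciparum in erythrocytes (2% hematocrit, 0.05% parasitemia final) incubated with compounds for 96 hours, 37 C, 5% CO2; luciferase detection reagent then added and luminescence measured.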
HCV inhibitor – qHTS Assay for Inhibitors of Hepatitis C Virus (HCV) | Huh7.5.1 HCVcc-Cre infection, luciferase reporter, 44 h | Potency, µM (titrated, usually from 41.8 µM), inactives show top-dose activity change, negative = inhibition, actives largely listed as inhibitors | actives 3.4% (n = 340,000); further: potency means the concentration at half of the fitted maximal effect; on the % scale 0 is the no-effect control and ±100 the full control effect
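A cell-based infection assay in which seeded cells (1,000 per well) receive test compound after 4 h, are inoculated with HCVcc-Cre at approximately 0.5 moi, and are incubated 44 h before luminescence detection.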
Shiga inhibitor – A qHTS for Small Molecule Inhibitors of Shiga Toxin; Vero cells, Shiga toxin protein synthesis inhibition reporter; inhibition, % at 38.7 µM; actives 9.2% (n = 290,000); in the data active means inhibition mostly above about 28%, no sharp cut-off; inactive means mostly below about 43%; further: 0% is about no effect
Active calls of the source: *; ? = inconclusive; / = not tested or not shown; + = active, no number; [ ] = another dose, or the depositor's remark. Unless noted, the call rests on the fitted dose curve; in most records, active means well fitted curve in the direction sought with a large enough effect; inconclusive means small, poorly fitted or top-dose-only effect, or another doubt; inactive means no such curve, though single readings can be large; an effect the other way counts as inactive or inconclusive.

SMILES | Cycloheximide cs | Pf growth 48h | AMA1-RON2 inh | Pf growth 96h | HCV inhibitor | Shiga inhibitor
CCOC(=O)CSC1=Nc2ccccc2C2=NC(CC(=O)NCc3ccc(OC)cc3)C(=O)N12 (stereo not drawn) | 6.5 | 6.57µM* | -11.3% | / | 0.9% | 12.3
CC(C(=O)NC(C)(C)C)N(C(=O)CS(=O)CC(=O)Nc1ccc(F)cc1)C1CCCC1 (stereo not drawn) | -7.6 | -0.2% | 11.3% | 34.4% | 11.6% | -2.2
CCOc1c(Cl)cc(C(=O)Nc2cccc(C(=O)O)c2)cc1Cl | 43.3* | 100.8% | -3.9% | -9.3% | 10.6% | 69.3*
C/C(N)=C(/C#N)C(=O)CSc1nnnn1-c1ccc(C)cc1 | 36.1* | 12.0% | -0.4% | ? | -1.0% | 50.1
CCOC(=O)c1ccc(NC(=S)NN2CCOCC2)cc1 | 32.2* | 77.3% | 45.9% | ? | 2.4% | 39.2*
CCOC(=O)c1c(NC(=O)COc2cccc3c2CCN(C)C3=O)sc2c1CCC2 | -3.1 | ? | -1.0% | 13.1µM* | -3.6% | 5.9
Cc1cc(C(=O)N[C@H](c2ccccc2)[C@@]2(C)C[C@@H]2[C@@H](C)C(=O)Nc2ccc3ccccc3c2)no1 | -1.7 | ? | 11.2% | 11.7µM* | ? | -10.9
Cc1ccc(S(=O)(=O)N2CCOCC2)cc1C(=O)Nc1nc(-c2ccccn2)cs1 | / | / | 1.9% | / | ? | /
COc1ccccc1C(CCN(Cc1cccs1)C(C)=O)c1ccco1 (stereo not drawn) | -6.8 | 7.38µM* | -23.0% | 13.1µM* | -14.1% | 14.8
Cc1cccc(CCNC(=O)c2cccc(N3CCCC3=O)c2)c1 | 43.9* | 90.6% | 12.0% | ? | -13.7% | 74.7*
CN(C)C1=NCCN1CC1CCCCC1 | / | 6.0% | -2.3% | 0.0% | -5.2% | /
CC(C)(C)CC(=O)Nc1nnc(C(F)(F)F)s1 | -4.4 | -10.5% | -14.1% | 12.7% | 15.2% | 17.5
COc1ccc(NC(=O)c2cc(S(=O)(=O)N3CCc4ccccc43)cn2C)cc1 | 14.3* | 9.28µM* | -10.7% | -10.3% | -16.5% | 28.2*
C#CCn1c(=O)c2c(nc(/C=C/c3cccc(OC)c3)n2C)n(CCCOP(=O)(O)O)c1=O | -9.8 | / | / | / | / | 2.3
Cn1c(=O)c2nncnc2n(C)c1=O | 7.3 | -9.4% | 7.1% | -4.1% | -4.1%[0.335 µM] | -7.3
Cc1ccc(NC(=O)[C@@H](NC(=O)c2cccc(S(=O)(=O)N3CCOCC3)c2)C(C)C)cc1C | -2.2 | ? | 2.0% | ? | 10µM* | -5.5
Nc1c(N(Cc2ccccc2)C(=O)CCc2ccccc2)c(=O)[nH]c(=O)n1Cc1ccccc1 | / | ? | -5.9% | ? | 12.1% | /
CC(C)C(=O)NNC(=O)c1c(O)c2ccccc2[nH]c1=O | -2.4 | 11.7µM* | 18.0% | ? | 6.1% | 2.6
O=S(=O)(Cc1ccccc1)Nc1ccc(S(=O)(=O)N2CCCC2)cc1 | -2.5 | 2.33µM* | -10.3% | 4.6% | 2.8% | 6.4
Cc1ccccc1Cn1nc(C)c(NC(=O)c2sc3ccccc3c2Cl)c1C | -6.0 | ? | -12.4% | ? | 31.6µM* | -4.9
N#Cc1cccc(S(=O)(=O)NCC(=O)NCc2ccc3c(c2)OCO3)c1 | / | -4.1% | -7.6% | -12.9% | -1.7% | /
COc1cccc(Oc2ccc3nnc(C(F)(F)F)n3n2)c1 | 4.2 | 381.7% | 6.2% | 56.9% | ? | 17.6
Clc1ccc(/C=N/N2CCN(Cc3ccccc3)CC2)cc1 | 17.1* | 33.8% | -27.7% | 19.7% | 12.1% | 29.3
CC(C)(C)C1CCN2CCC[C@](c3ccccc3)(C1)C2OCCCO (stereo partly drawn) | / | / | -1.3% | / | / | /
COCCCNC(=O)c1ccc2c(c1)ncn2-c1ccc(C)cc1C | -1.4 | 11.7µM* | 11.7% | 0.4% | -12.7% | -2.9
SMILES | Cycloheximide cs | Pf growth 48h | AMA1-RON2 inh | Pf growth 96h | HCV inhibitor | Shiga inhibitor
CCOc1ccc(C2/C(=C(\O)c3ccc4c(c3)OCCO4)C(=O)C(=O)N2CCN2CCOCC2)cc1OC (stereo not drawn) | 11.7 | 14.6% | -1.5% | ? | 19.8% | 16.7
CCOC(=O)C1=C(CC)Nc2ccccc2N=C1NC(=O)c1ccc(OC)c(S(=O)(=O)N2CCOCC2)c1 | / | / | 0.5% | / | -0.5% | /
CC(=O)N1c2ccc(S(=O)(=O)N3CCCC(C(=O)NCc4ccccc4Cl)C3)cc2CC1C (stereo not drawn) | -1.1 | ? | -9.0% | ? | ? | -3.3
Cc1onc(-c2ccccc2)c1-c1ccc(S(N)(=O)=O)cc1 | 38.2* | ? | -2.1% | ? | ? | 68.5*
Nc1nccnc1C(=O)OCC(=O)Nc1ccc2[nH]c(=O)[nH]c2c1 | / | 32.5% | 14.1% | 16.6% | -4.3% | /
COc1cc(-c2nc3cnccn3c2Nc2ccccc2)ccc1O | -1.9 | ? | 3.8% | 5.22µM* | -21.8% | 7.8
CCOc1ccc(CCNC(=O)C2CCCN(c3nn4c(=O)cc(C)nc4s3)C2)cc1OCC (stereo not drawn) | -2.3 | ? | 4.4% | 0.147µM* | ? | -12.7
COc1ccc(C(=O)Nc2cccc(C(=O)N3CCCC3)c2)cc1 | 10.6* | 97.3% | -5.7% | 32.3% | -0.5% | 9.2
CCOC(=O)Cc1csc(NC(=O)C(C)(C)CC)n1 | 31.1* | / | 11.9% | ? | -2.0% | 51.0*
COc1ccc2[nH]cc(CCNC(=O)c3ccco3)c2c1 | / | 35.8% | -1.1% | 23.3% | ? | /
Cc1ccc(CN(C(=O)c2ccc([N+](=O)[O-])cc2)C2CCS(=O)(=O)C2)o1 (stereo not drawn) | -5.0 | 6.2% | -8.8% | 10.5% | 10.7% | -8.2
CCOc1ccc(Oc2ccc(C(F)(F)F)cc2N)cc1 | 15.8* | 28.7% | 4.4% | -5.0% | ? | 44.2
COc1ccc(/C=N/NC(=O)c2nnn(-c3nonc3N)c2-c2cccs2)cc1OC | 12.9 | ? | 5.0% | ? | -13.2% | 14.9
Nc1nccc(SCc2ccccc2)n1 | / | / | 11.2% | / | 15.4% | /
CCCCCCCCCCC[N+](C)(C)CC/C=C1/c2ccccc2Sc2ccc(Cl)cc21 | 1.9 | / | -8.4% | ? | -27.9% | -2.9
CN(C)S(=O)(=O)c1ccc(C(=O)NCC(C)(C)CN=C2NS(=O)(=O)c3ccccc32)cc1 | -4.3 | ? | -3.6% | ? | -10.7% | -12.5
Cc1ccc(C)n1-c1nnc(N2CCC(C(=O)NCCCN3CCN(C)CC3)CC2)s1 | -4.0 | -4.1% | 8.4% | ? | 3.4% | 2.3
CCOC(=O)C1CCCN(S(=O)(=O)c2cnc(Cl)c(Br)c2)C1 (stereo not drawn) | 17.7 | 2.0% | -1.9% | 39.4% | ? | -9.4
COc1ccc2nc3n(c(=O)c2c1)-c1cc(Cl)ccc1C(=O)NC3Cc1ccccc1 (stereo not drawn) | / | / | / | / | 2.0% | /
